Screening data as filed in PubChem.
Shown is part of a subset that was picked to be rich in hits.
RBX1-CUL1 inh: inhibitors of human ROC1-CUL1 ubiquitin ligase activity | 140,000 tested, 0.6% active | E3 ubiquitin-protein ligase RBX1 (Homo sapiens) + Cullin-1 (Homo sapiens), P62877+Q13616 | inhibition, % at 10 µM | AID 1347404, 2020 | in vitro K48 di-Ub FRET, acceptor:donor ratio, 45 min; in the data active = inhibition above about 25%
Each line names hits and unclear results; the compound was inactive in the other large screens.

O=C(c1coc(Cn2cnc3ccccc32)n1)N1CCCC1c1ccc(F)cc1 (stereo not given)	none
O=C(Nc1ccccc1)Oc1c(Cl)cc2oc(=O)sc2c1Br	none
O=C1C(=O)N(CN2CC=CCC2)c2ccc(Br)cc21	none
O=S(Cc1ccccc1F)c1nc(Cl)ns1 (stereo not given)	none
N#CC1=C(c2ccccc2)CC(C(F)(F)F)=NC1=S	none
CC(=O)OC1CC[C@](C)(C2CC[C@]3(C)C(C(C)CCCC(C)C)CCC3C2C(=O)O)C(=O)C1 (stereo not given in full)	none
Brc1cc(-c2ccncn2)cs1	none
CCCc1[nH]nc2c1C(c1cc3c(cc1Cl)OCO3)C(C#N)C(=N)O2 (stereo not given)	none
Oc1ccc(NCc2ccc(OCc3ccccc3)cc2)cc1	none
C=CCSc1nc2ccccc2n1C(=O)SCC	none
CN1C(=O)CC(=NC(=O)C2CC3CCC2C3)N(C)C1=O (stereo not given)	none
CCCCn1c(CN2CCCN(C=O)CC2)cnc1S(=O)(=O)CCCC(C)C	none
CC(C)CCCC(C)C1CCC2[C@@H](C(=O)O)C([C@@]3(C)CCC=CC3=O)CC[C@]12C (stereo not given in full)	RBX1-CUL1 inh 96.5
CCOC(=O)C(C(C)=O)C1=C(Br)C(=O)C(=O)c2ccc(Br)cc21 (stereo not given)	RBX1-CUL1 inh 48
Cc1ccc(NC(=O)c2c(NC(=O)CCC(=O)O)sc3c2CCCC3)cc1	none
FC(F)(F)c1ccc(-c2nc(-c3cccnc3)ncc2-c2nnnn2-c2ccccc2)cc1	none
Cc1[nH]c2ccccc2c1CCN1C(=O)NC(=O)C2C1=NC(c1cccc(F)c1)=NC2(C(F)(F)F)C(F)(F)F (stereo not given)	none
O=C1N(Cc2cccc(F)c2F)CCCC1(O)CNCC1CCCCC1 (stereo not given)	none
CSc1nsc(SCCC(=O)Nc2ccccc2)n1	none
COc1ccc(/C=c2/sc3n(c2=O)C(c2cccc(F)c2)C2=C(N=3)c3ccccc3CC2)cc1OC (stereo not given)	none
O=[N+]([O-])c1ccccc1C=Nc1ccccc1Cl	none
O=C(O)Cc1ccccc1Sc1cccc(C(F)(F)F)c1	none
CCSc1nnc(NC(=O)/C=C/c2ccco2)s1	none
Cn1cccc1/C=C1/C(=O)ON=C1c1ccccc1	none
Cc1ncc(CN2CCC3(CCCN(Cc4cccnc4)C3=O)C2)n1C (stereo not given)	none
COc1cc(Cl)cc(C=C2C(=O)N(C)C(=O)N(C)C2=O)c1O	none
COc1ccc(-n2c(SCc3ccc(Br)cc3)nc3sc4c(c3c2=O)CCC(C(C)(C)C)C4)cc1 (stereo not given)	none
N#Cc1c(N)nc2sc(C(=O)C34CC5CC(CC(C5)C3)C4)c(N)c2c1-c1cccs1	none
CCOc1ccc(OCC)c(N2C(=O)NC(=O)/C(=C\c3ccc(OCC#N)cc3)C2=O)c1	none
O=c1[nH]nnc2c1sc1nc3c(c(-c4ccco4)c12)CCc1ccccc1-3	RBX1-CUL1 inh 67
Cc1noc(C)c1C(=O)Nc1ccccc1C(F)(F)F	none
CSC1=N/C(=C\c2cc(Br)ccc2OCC(=O)O)C(=O)S1	RBX1-CUL1 inh 49.8
O=C(c1ccc2ccccc2c1)C1CCCN(C(=O)CCN2CCCC2=O)C1 (stereo not given)	none
O=C(O)c1ccc(-c2ccc(/C=c3/sc4n(c3=O)C(c3ccc(F)cc3)C3=C(N=4)c4ccccc4CC3)o2)cc1Cl (stereo not given)	RBX1-CUL1 inh 57.9
CCOC(=O)c1ccc(-n2c(C)cc(/C=C3\SC(=Nc4ccc(Cl)cc4)NC3=O)c2C)cc1	none
COc1cc(/C=C2/SC(=Nc3ccccc3C)NC2=O)c(Br)c(Br)c1O	none
O=C(c1cn(CC2CCCO2)nn1)N1CCN(c2ccccc2)C(=O)C1 (stereo not given)	none
CC(C)Oc1ccccc1/C=C1\C(=O)NC(=S)N(c2cccc(F)c2)C1=O	none
N#Cc1ccc(Oc2ccc(F)cc2)cc1C#N	none
C=CCN1C(=O)NC(=O)/C(=C\c2ccc(-c3cc(Cl)ccc3Cl)o2)C1=O	RBX1-CUL1 inh 97.5
N#C/C(=C/c1ccc([N+](=O)[O-])o1)C(=O)O	RBX1-CUL1 inh 73.2
CC(C)(CC(=O)Nc1scc(-c2cccs2)c1C(=O)O)CC(=O)Nc1scc(-c2cccs2)c1C(=O)O	none
CC(=O)NCc1ccc(OC(C)=O)c(OC(C)=O)c1	none
O=C1C=C(N2CCc3ccccc32)c2ccccc2C1=O	RBX1-CUL1 inh 77
COc1cc(Br)cc(/C=C2/C(=O)NC(=O)N(c3cc(C)cc(C)c3)C2=O)c1O	none
O=C(O)c1sccc1-c1ccsc1	none
CCN1C(=O)C([N+](=O)[O-])C(=NC2CCCCC2)c2ccccc21 (stereo not given)	none
COc1ccc2c(c1)C=C1C(=CC(=Nc3ccc(Br)cc3)CC1(C)C)O2	RBX1-CUL1 inh 54
NCc1ccccc1Sc1ccc(Cl)cc1	RBX1-CUL1 inh 31
CCOC(=O)Nc1ccc(Br)cc1F	none
CCN=C1CC=CC=C(C(=O)/C=C/c2cccc(Cl)c2Cl)C1=O	RBX1-CUL1 inh 38
Cc1cc(OCC(=O)NNC(=O)c2ccco2)c(C(C)C)cc1Cl	none
Cc1ccc(C(=O)Nc2ccc(N3CCC(NCc4ccc(C)o4)CC3)cc2)c(C)c1	none
NS(=O)(=O)c1ccc(-c2ccc(/C=C3\C(=O)NC(=S)N(c4cccc5ccccc45)C3=O)o2)cc1	none
O=C(O)c1ccc(Cl)c(-c2ccc(/C=N/Nc3ccccc3)o2)c1	none
O=[N+]([O-])c1ccsc1C1OCCO1	none
CCCOC(=O)c1c(NC(=O)C(C)Oc2ccc(Cl)cc2Cl)sc2c1CCCC2 (stereo not given)	none
CCC(C)N1C(=O)S/C(=C/c2ccccc2Br)C1=O (stereo not given)	none
O=C1C(Br)=CC2=C(c3ccccc3C(=O)O)C3C=C(Br)C(=O)C(Br)C3OC2=C1Br (stereo not given)	RBX1-CUL1 inh 117
